Hits are enriched below; roughly 0.8% of the tested compounds scored in any of these assays.
Tb PFK block: qHTS Assay to Find Inhibitors of T. brucei phosphofructokinase; ATP-dependent 6-phosphofructokinase (Trypanosoma brucei brucei), O15648; T. brucei PFK, ADP-Glo luminescence; Potency, µM (doses to about 57.5 µM), without a hit: at the top dose activity, negative = inhibition, usual class: inhibitors; 330,000 tested, 0.17% active; AID 485367, 2010;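 also: potency is read from the fitted curve at half-maximal effect; 0% = uninhibited 1x PFK enzyme wells and -100% = no-enzyme wells; nearly all actives have a fitted effect of over 60% in size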
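1.25 nM PFK with 0.5 mM F6P and 0.1 mM ATP in 0.1 M TEA pH 8.0, 5 mM MgCl2, incubated 45 min at room temperature; ADP measured by ADP-Glo luminescence; compounds titrated up to 57 uM.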
APEX1 inh: qHTS Assay for Inhibitors of the Human Apurinic/apyrimidinic Endonuclease 1 (APE1). recombinant APE1, TAMRA/BHQ-2 abasic DNA cleavage fluorescence. Potency, µM (doses to about 65.8 µM), without a hit: at the highest dose activity change, negative = inhibition, usual class: inhibitors. 350,000 tested, 0.35% active. AID 2517, 2012;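 also: potency is read from the fitted curve at half-maximal effect; plate controls were vehicle for no effect and reference inhibitor for full effect; nearly all actives have a fitted effect of over 55% in size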
Target sequence (P27695 whole entry, looked up): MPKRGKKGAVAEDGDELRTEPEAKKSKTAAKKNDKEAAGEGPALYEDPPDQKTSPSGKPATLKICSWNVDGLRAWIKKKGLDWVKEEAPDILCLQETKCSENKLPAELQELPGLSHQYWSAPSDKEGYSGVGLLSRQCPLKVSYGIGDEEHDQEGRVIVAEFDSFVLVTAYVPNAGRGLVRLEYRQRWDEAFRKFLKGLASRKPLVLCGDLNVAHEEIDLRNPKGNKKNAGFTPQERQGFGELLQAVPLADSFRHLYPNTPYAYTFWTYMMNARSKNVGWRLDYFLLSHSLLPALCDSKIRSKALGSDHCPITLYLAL
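Measures dequenching upon AP-site incision of a 5'-TAMRA/3'-BHQ-2 THF-containing duplex, 50 nM; human APE1 0.75 nM after 15 min room-temperature exposure to compound; kinetic three-point read at one-minute spacing.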
FEN1 inh: qHTS Assay for the Inhibitors of Human Flap endonuclease 1 (FEN1) | Potency, µM (series often up to 114 µM), for the others: top-dose activity change, negative = inhibition, usual class: inhibitors | Recombinant FEN1 flap cleavage, fluorescence, 15 min | P39748 | 390,000 tested, 0.35% active | AID 588795, 2011; also: potency is read from the fitted curve at half-maximal effect; nearly all actives have a fitted effect of over 65% in size
Target sequence (P39748 whole entry, looked up): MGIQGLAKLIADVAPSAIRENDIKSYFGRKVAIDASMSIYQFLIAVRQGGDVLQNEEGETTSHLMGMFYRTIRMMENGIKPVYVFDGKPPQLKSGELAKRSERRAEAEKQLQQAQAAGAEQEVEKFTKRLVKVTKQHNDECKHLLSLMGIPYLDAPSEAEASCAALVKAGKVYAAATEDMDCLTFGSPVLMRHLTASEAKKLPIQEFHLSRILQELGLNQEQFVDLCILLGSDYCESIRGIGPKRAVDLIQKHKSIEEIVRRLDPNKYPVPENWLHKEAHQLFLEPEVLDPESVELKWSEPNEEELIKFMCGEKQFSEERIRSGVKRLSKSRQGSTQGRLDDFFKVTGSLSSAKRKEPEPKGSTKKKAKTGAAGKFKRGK
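Reaction started by adding substrate (50 nM final) to 10 nM enzyme after 15 min room-temperature compound preincubation. Reads at 0 and 15 min, with data normalized and fitted to a four-parameter Hill equation.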
PGK inhibitor: qHTS Assay to Find Inhibitors of Phosphoglycerate Kinase. PGK/GAPDH coupled, Kinase-Glo luminescence, 60 min. Potency, µM (top dose mostly 57.5 µM), for the others: top-dose activity change, negative = inhibition, most hits filed as inhibitors. Phosphoglycerate kinase, glycosomal (Trypanosoma brucei brucei), P07378. 380,000 tested, 0.043% active; also: potency is read from the fitted curve at half-maximal effect; nearly all actives have a fitted effect of over 60% in size
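Recombinant glycosomal PGK reaction used 1,3-bisphosphoglycerate generated in-well by GAPDH (100nM final) in 100mM TEA pH 7.6, 5mM MgCl2, 0.01% Tween-20. After 60 minutes at room temperature, ATP was read by Kinase-Glo Plus luminescence end-point.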
TDP1 inh: qHTS Assay for Inhibitors of Tyrosyl-DNA Phosphodiesterase (TDP1); Potency, µM (doses to about 130 µM), without a hit: top-dose activity change, negative = inhibition, usual class: inhibitors; recombinant TDP1, AlphaScreen DNA substrate cleavage; 350,000 tested, 0.28% active; also: potency is read from the fitted curve at half-maximal effect; nearly all actives have a fitted effect of over 40% in size
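Compounds were preincubated with Tdp1 (1 nM final) for 15 min at room temperature before substrate (15 nM final) started a 5 min reaction; beads (10 ug/ml final) were then added for 10 min before AlphaScreen detection.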
PI4K2A block: qHTS for small molecular inhibitors of PI4K2A; Phosphatidylinositol 4-kinase type 2-alpha (Homo sapiens), Q9BTU6; purified PI4K2A, ADP-Glo luminescence, 1 h; stronger effect = lower value; activity change, negative = inhibition, % at 76.9 µM; 420,000 tested, 0.13% active; AID 1346378, 2018; in the data active = activity change below about -50%; inconclusive = mostly about -30% to -49%;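 also: -100% = wells without enzyme as full effect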
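In this quantitative HTS, ADP production by PI4K2A was quantified luminescently after 1 h at ambient temperature; 100 microM adenosine served as plate-quality control.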
* = called active by the depositor; i = inactive; ? = inconclusive; . = no result given; ! = not confirmed by another sample; [ ] = dose if it differs, or a comment. Unless noted, calls follow the shape of the dose curve; as a rule, active = well fitted curve in the direction sought with a large enough effect; inconclusive = small, poorly fitted or top-dose-only effect, or another doubt; inactive = no such curve, though single readings can be large; an effect the other way counts as inactive or inconclusive. Unless noted, % is scaled to controls: 0 for no effect and ±100 for the full control effect.

SMILES	Tb PFK block	APEX1 inh	FEN1 inh	PGK inhibitor	TDP1 inh	PI4K2A block
COC1=C/C(=C/c2c(N)n3nc(CC(=O)N4CCCC4)sc3nc2=O)C=CC1=O	2%	60%	-19%	-8%	-7%	1
O=C(CSc1nnc2ccccn12)NC(=O)c1ccccc1Cl	-19%	13µM*	18%	-20%	25µM*	-3
Nn1cnnc1N/N=C/c1ccc(F)cc1	-1%	16%	?	-5%	.	?
CCOC(=O)C1CCN(C(=O)N2CCOCC2)CC1	-9%	-2%	0%	0%	4%	-90*
OC[C@H](S)CS	.	.	?	.	13µM*	.
Cc1cccc2cc(C#N)c(SCCN3CCCCC3)nc12	.	.	50µM*	-19%	.	-6
Cc1ccc(Nc2nc(NCc3ccco3)nc3nccnc23)cc1	.	.	-10%	.	-10%	.
O=C(O)c1ccc(CSc2nnc(-c3ccc([S+](=O)([O-])N4CCCC4)cc3)n2-c2ccccc2)cc1	.	-20%	.	.	.	.
Cc1ccccc1N=Cc1cccc(O)c1O	-11%	?	50µM*	-6%	8%	-15
COc1cc(C(=O)NC2CCN(C)CC2)ccc1Nc1ncc2c(n1)N(CCc1ccccc1)CCC(=O)N2C	.	.	50µM*	-1%	.	-3
Cn1cc(/C=C/c2cc[n+](C)cc2)c2cc(Cl)ccc21	-9%	-31%	50µM*	-2%	.	0
O=C(C[n+]1c(Cl)cc(Cl)c2ccccc21)c1ccccc1	.	.	-22%	.	.	.
CSc1nc(SCC(N)=O)c2c3c(sc2n1)CN(C)CC3	-14%	-8%	50µM*	-7%	-2%	-13
CN1C(=O)C(=C2CCCCCC2)SC1=S	-4%	-3%	4%	-11%	5%	-10
C[N+](C)(CCOc1ccccc1)Cc1cccs1	.	.	.	.	.	0
CCCCCCCCCCCCCCCC[n+]1ccc(CC(O)c2c(C)[nH]c3ccccc23)c2ccccc21 (configuration not stated)	.	.	50µM*	.	.	.
COc1cccc(C)c1NC(=O)C(OC(=O)CNC(=O)c1ccccc1)c1ccccc1 (configuration not stated)	.	.	.	.	1%	.
COc1ccccc1CNC(=O)C1CCN(S(=O)(=O)c2c(C)noc2/C=C/c2cccs2)CC1	.	.	89µM*	-8%	0%	-8
c1csc(CNc2ccc(N3CCOCC3)cc2)c1	.	33%	.	.	.	.
COc1cc([N+](=O)[O-])cc(/C=N/NC(=O)Cn2cncn2)c1O	1%	0%	-3%	i	6%	-2
CC(=O)OC(C)OC(=O)C(C)c1ccc(-c2ccccc2)c(F)c1 (configuration not stated)	.	.	.	.	.	-3
Cc1cc(C)n(-c2nc(Nc3ccccc3)nc(-n3nc(C)cc3C)n2)n1	3%	-5%	-5%	.	45µM*	-1
C=C(C)C(=O)Nc1cccc(C2=NOC3(C2)C[C@@H](C(N)=O)N(C(=O)C2(C)CC2)C3)c1 (some centres not stated)	1.5µM*	?	?	?	11µM*	-6
CC(C)(C)c1ccc(Cn2cnc3c(cnn3C(C)(C)C)c2=O)cc1	.	-7%	14%	.	.	.
Cc1cc(C)cc(-n2c(C)cc(/C=N\NC(=O)COc3cccc4cccnc34)c2C)c1	-1%	-4%	-14%	.	3%	-6
SMILES	Tb PFK block	APEX1 inh	FEN1 inh	PGK inhibitor	TDP1 inh	PI4K2A block
COc1ccc(C(=O)c2cn(Cc3ccc(F)cc3)c3c(F)cc(F)cc3c2=O)cc1	.	.	89µM*	i	6%	2
COc1ccc(CN2C(=O)c3cccc4cccc2c34)cc1F	2%	-17%	1%	-3%	50µM*	-1
CCn1c(=S)sc2c(=O)n(CC(=O)Nc3ccccc3C(F)(F)F)c(C)nc21	-4%	-18%	0%	-3%	45µM*	-8
NCCCC[C@H]1NC(=O)[C@H](CCC(=O)O)NC(=O)c2cc([N+](=O)[O-])cc(I)c2OCC[C@@H](C(N)=O)NC1=O	5%	?	22µM*	?	3%	-11
CC1CCN(C(=O)Nc2ccc3nc(-c4ccco4)c(-c4ccco4)nc3c2)CC1	.	.	16µM*	.	.	.
O=C(COc1ccccc1C(=O)Nc1ccccc1)Nc1ccc2ccccc2c1	.	.	10%	.	.	.
O=C(Cc1ccc(Cl)cc1)SCc1ccccc1	-3%	-5%	6%	i	32µM*	8
Cc1ccc(NS(=O)(=O)c2ccc3c(c2)N(C)CCO3)cc1C	.	.	.	.	5%	.
COc1ccc(C2Nc3ccccc3C(=O)N2Cc2cccnc2)cc1COc1ccc(NC(C)=O)cc1 (configuration not stated)	.	.	.	.	6%	.
CC1=NN(c2ccccc2)C(=O)C1=Cc1ccccc1	.	.	.	-9%	.	-57*
CS(=O)(=O)N1CCN(/[N+]([O-])=N/Oc2ccc([N+](=O)[O-])cc2[N+](=O)[O-])CC1 (tested in a mixture with another compound)	.	.	-17%	.	.	.
N#CNc1nc(O)cc(=O)[nH]1	13%	1%	?	28µM*	-3%	-6
N[C@@H](C(=O)O)c1ccc(C(=O)O)c(C(=O)O)c1	.	-2%	.	.	40µM*!	.
Cc1ccc(NC(=O)CN2C(=O)S/C(=C\c3ccc(C(=O)O)cc3)C2=O)cc1	-2%	?	26%	-1%	.	-2
O=C(Cc1ccccc1I)Nc1ccccc1	.	11%	.	.	2%	.
Nc1c(Cl)c(Cl)nc(C(=O)OCC(=O)N2CCCC2=O)c1Cl	-4%	-6%	-1%	-6%	.	5
Oc1ccc(/C=N/Nc2nccnc2Cl)c(O)c1	-20%	-1%	-3%	?	-1%	-67*
CN(C)c1ccc(N=Cc2cccc3ccccc23)cc1	.	.	-2%	.	.	.
